In the library only some 5.7% were active in any assay of this set; here they are far more common.
KB-3-1 cytotox – kills parental KB-3-1 adenocarcinoma cells | Potency, µM (top dose mostly 46.1 µM), actives largely listed as cytotoxic | AID 1347075 | actives 1.4% (n = 400,000) | KB-3-1 viability, CellTiter-Glo ATP luminescence, 72 h; note: nearly all actives have a fitted effect of over 60% in size
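Luminescent ATP read-out (CellTiter-Glo) measures survival of drug-naive KB-3-1 cells after 72 h compound exposure at 37 °C. Titration series was screened from lowest to highest concentration, with DMSO vehicle plates as background controls.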
KB-V1 cytotox – KB-V1 MDR subline cytotoxicity; KB-V1 MDR cells viability, CellTiter-Glo, 72 h; Potency, µM (highest dose often 46.1 µM), most hits filed as cytotoxic; actives 3.4% (n = 400,000); AID 1347076; note: nearly all actives have a fitted effect of over 60% in size
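Luminescent ATP read-out (CellTiter-Glo, 10 min) measures survival of drug-selected KB-V1 MDR cells after 72 h, 37 degrees C compound exposure. Medium: phenol-red-free DMEM, 10% FBS. Values from fitted concentration-response curves.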
HT1080 IDH1KD tx – toxicity to HT-1080 IDH1 knockdown cells (counter line) | Potency, µM (doses to about 46.1 µM), for inactives: top-dose activity, negative = toxicity, actives largely listed as cytotoxic | HT-1080 IDH1 knockdown viability, ATP luminescence, 48 h | AID 686971 | actives 2% (n = 360,000);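 note: 0% = DMSO wells and -100% = cell-free medium wells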
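Knockdown cells (IDH1KD HT-1080) received compounds 2 h after plating at 750 cells/well and were kept 48 h at 37 °C in 5% FBS RPMI. A CellTiter-Glo luminescence read gave % activity for curve fitting.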
HT1080NT lethal – kills 2HG-producing HT-1080-NT fibrosarcoma cells; HT-1080-NT fibrosarcoma viability, CellTiter-Glo ATP luminescence, 48 h; Potency, µM (doses to about 46.1 µM), inactives show at the highest dose activity, negative = less viability, most hits filed as cytotoxic; actives 1.6% (n = 360,000); AID 686970;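 note: NT is the 2HG producing partner of a matched IDH1 knockdown line; 0% = DMSO-treated cells and -100% = media-only wells without cells; nearly all actives have a fitted effect of over 55% in size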
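A 48-hour cytotoxicity screen used HT-1080-NT cells plated 2 hours before compound delivery. ATP-based CellTiter-Glo luminescence measured viability, normalized to DMSO and no-cell controls.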
Numbers without * were called inactive; i = inactive; ? = inconclusive; . = not tested or not shown; ! = not active in a repeat; [ ] = another dose, or the depositor's remark. Calls come from the whole dose curve; as a rule, active = well fitted curve in the direction sought with a large enough effect; inconclusive = small, poorly fitted or top-dose-only effect, or another doubt; inactive = no such curve, though single readings can be large; an effect the other way counts as inactive or inconclusive. Unless noted, % is set by controls: 0 for no effect and ±100 for the full control effect; potency is the fitted concentration of half-maximal effect.

SMILES	KB-3-1 cytotox	KB-V1 cytotox	HT1080 IDH1KD tx	HT1080NT lethal
CCOC(=O)[C@]12CCCC=C1N(Cc1ccc(Cl)cc1Cl)C(=O)[C@H](CC(=O)NCc1ccc(OC)c(OC)c1)C2	?	18µM*	?	?
Cc1ccc([N+](=O)[O-])c(OCCn2cnc3ccccc32)c1	?	15µM*	-2%	1%
CCOc1ccc(NC(=O)Nc2cnccn2)cc1	?	i	20%	21%
OCCNCc1cc(Br)ccc1OCc1ccc(Cl)cc1	i	9.2µM*	2%	-1%
CC(=O)c1ccc(NS(=O)(=O)c2ccc3ccccc3c2)cc1	i	16µM*	-1%	6%
COc1ccccc1-c1cc(C(F)(F)F)nc(NCc2cccs2)n1	i	21µM*	7%	-1%
CCC1(C)Cc2c(sc3nnn(Cc4ccccc4Cl)c(=O)c23)CO1 (stereo unspecified)	i	21µM*	-3%	11%
COc1ccc(/C=C2\C(=O)c3ccccc3OC2c2ccccc2)cc1 (stereo unspecified)	?	7.3µM*	?	?
Cc1nn(C(=O)c2ccccc2F)c(C)c1S(=O)(=O)N1CCOCC1	i	i	.	.
Cc1ccc(OCC(=O)Nc2sc3c(c2C(N)=O)CCCC3)c(C(C)(C)C)c1	i	i	.	.
Cc1ccc(Nc2nc(N)nc(CSc3nc4ccccc4s3)n2)cc1	i	?	?	?
COc1ccc(S(=O)(=O)Nc2cc(C)c(O)c(S(=O)(=O)c3ccccc3)c2)cc1	i	16µM*	-2%	-7%
CCOc1cc(CNc2ccc(O)cc2)cc(Cl)c1OCc1ccccc1	i	i	.	.
CCOC(=O)c1ccc(NC(=O)c2cc3c(n(-c4ccc(C)cc4)c2=O)CC(C)(C)CC3=O)cc1	i	i	.	.
Cc1ccc2nc(N3CCN(Cc4nnnn4C4CCCC4)CC3)c(C#N)cc2c1	i	21µM*	-5%	-13%
CCn1c2c(c(=N)c3ccccc31)CCC2	?	i	?	?
CCC(c1nnnn1CCc1ccccc1)N(Cc1ccco1)Cc1cc2cccc(C)c2[nH]c1=O (stereo unspecified)	?	7.3µM*	-15%	-6%
CCOc1ccc2c(c1)c(=O)c(C(=O)c1ccc(CC)cc1)cn2CC(=O)Nc1ccccc1OC	i	i	.	.
CCn1c(SCC(=O)Nc2nnc(C)s2)nc2c(c1=O)SC(C)C2 (stereo unspecified)	i	i	0%	3%
CC(=O)Nc1cccc(C(=O)Nc2ccccc2N2CCOCC2)c1	16µM*	15µM*	?	?
CCN(CC(=O)Nc1ccc(OC)cc1)C(=O)c1cc2c(s1)CCCCC2	i	?	-14%	-13%
Cc1ccc(SCCc2cc[n+](CC(=O)c3ccccc3)cc2)cc1	i	i	-1%	1%
N/N=C1\CCCc2c1[nH]c1ccc([N+](=O)[O-])cc21	?	4.6µM*	7%	11%
CC1(C)OC(=O)C2(Cc3cc([N+](=O)[O-])ccc3N3CCCCCC32)C(=O)O1 (stereo unspecified)	i	i	.	.
CC(C)(C)c1ccc(NC(=O)NC2CCCc3ccccc32)cc1 (stereo unspecified)	?	21µM*	?	?
SMILES	KB-3-1 cytotox	KB-V1 cytotox	HT1080 IDH1KD tx	HT1080NT lethal
O=C(Nc1ccccc1)N1CCn2c(nc3ccccc32)C1	i	23µM*	7%	20%
COc1ccc(Cn2nnnc2CN(Cc2cc3ccc(C)cc3[nH]c2=O)C2CCCC2)cc1	i	?	?	?
O[C@H]1CN(Cc2cccs2)[C@@H](c2ccccc2)C[C@@H]1n1cc(-c2ccc(F)cc2)nn1	i	i	-12%	2%
CCCCSc1nnc([C@H](C)NC(=O)OC(C)(C)C)o1	i	13µM*	-18%	4%
N#Cc1ccc(N2Cc3ccccc3C2=NC(=O)c2cccnc2Cl)cc1	?	16µM*	-3%	2%
CC1CCN(c2ccccc2NC(=S)NC(=O)c2ccc(-c3cccc([N+](=O)[O-])c3)o2)CC1	i	i	15%	8%
CCn1cc(C2=NOC(C(=O)Nc3ccccc3C(=O)OC)C2)c(C)n1 (stereo unspecified)	i	10µM*	-7%	2%
Cc1cc(C)cc(OCc2nc3ncc(Br)cc3[nH]2)c1	1.3µM*	1µM*	?	?
O=C(Cc1cn(Cc2cccc(Cl)c2)c2ccccc12)N1CCCCCC1	?	4.6µM*	-5%	-10%
